Source: PubChem BioAssay (NCATS)
Results filed as inconclusive are left out. Activity calls are given as the source filed them. Calls follow the shape of the dose curve; as a rule, active = well fitted inhibition curve with a large enough effect; inconclusive = small, poorly fitted or top-dose-only effect; inactive = flat fitted curve, though single readings scatter.

Tests used:
Test in all cases: qHTS profiling for inhibitors of Plasmodium falciparum proliferation (AID 504749); also: nearly all actives have a fitted effect of over 60% in size
Conditions in all cases: P. falciparum in erythrocytes, SYBR Green DNA, 72 h; series mostly up to 28.7 µM
CP269 = system: CP269
Procedure, shortened: (§1)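 P. falciparum-infected erythrocytes (0.3% parasitemia, 2.5% hematocrit) incubated with compound 72 h at 37 C, 5% CO2. Parasite DNA detected by SYBR Green after lysis, overnight at room temperature; normalised to 0.29 uM artemisinin and DMSO.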

CP286 = system: CP286
Procedure, shortened: as §1

CP291 = system: CP291
Procedure, shortened: as §1

CP297 = system: CP297
Procedure, shortened: as §1

CP305 = system: CP305
Procedure, shortened: as §1

CP315 = system: CP315
Procedure, shortened: as §1

CP325 = system: CP325
Procedure, shortened: as §1

CP329 = system: CP329
Procedure, shortened: as §1

CP335 = system: CP335
Procedure, shortened: as §1

DFO2036 = system: DFO2036
Procedure, shortened: as §1

DIV14 = system: DIV14
Procedure, shortened: as §1

DIV17 = system: DIV17
Procedure, shortened: as §1

DIV30 = system: DIV30
Procedure, shortened: as §1

Dd2 = system: Dd2
Procedure, shortened: as §1

ECU = system: ECU
Procedure, shortened: as §1

FAB9 = system: FAB9
Procedure, shortened: as §1

GB4 = system: GB4
Procedure, shortened: as §1

HB3 = system: HB3
Procedure, shortened: as §1

ICS = system: ICS
Procedure, shortened: as §1

JCK = system: JCK
Procedure, shortened: as §1

Measured: Potency

CC(=O)OC1CC2CCC1(C)C2(C)C (stereo not given)
inactive: all assays above
